Measured values as given in PubChem BioAssay.
Calls of active or inactive are those of the source.

Key:
[1] = test system: Plasmodium falciparum Sir2 (PF13_0152, Sir2A); experiment: pfSir2 binders on small-molecule microarrays, primary screen, biochemical, small-molecule microarray, 635 nm fluorescence (AID 1098); settings: small-molecule microarray binding, fluorescence 635 nm; higher = more signal;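 also: score merges spot fluorescence intensity with its signal-to-noise ratio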
[2] = small-molecule microarray binders of probe aDKK1, primary screen, biochemical, biotinylated probe, 635/667 nm fluorescence (AID 1099); settings: higher = more signal;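 also: score merges 667nm spot fluorescence with signal to noise across triplicate slides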
[3] = small-molecule microarray binders of probe aCHRDL2, primary screen, biochemical, biotinylated probe, 635/667 nm fluorescence (AID 1100); settings: higher = more signal
[4] = splicing luciferase reporter signal modulators, primary screen, spliceosome inhibition project, cell-based, HEK293, splice +/- reporter (AID 1101); settings: luminescence, 24 h, higher = more signal, called active from +8 up or from −8 down;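 also: HEK293 cells carrying a splicing-competent luciferase reporter gene; test concentration not given here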
[5] = biological target: Fibroblast growth factor 10 (Homo sapiens) (UniProt O15520); experiment: FGF10 binders on small-molecule microarrays, primary screen, biochemical, small-molecule microarray, 635 nm fluorescence (AID 1102); settings: FGF10 binding, fluorescence 635 nm, higher = more signal
[6] = test system: glycogen synthase kinase-3 (GSK3A per assay name; protocol says GSK3B); experiment: GSK3 binders on small-molecule microarrays, primary screen, biochemical, small-molecule microarray, 635 nm fluorescence, GSK3A (AID 1103); settings: small-molecule microarray binding, fluorescence 635 nm; higher = more signal; also: the record names both GSK3A and GSK3B
[7] = biological target: Epidermal growth factor receptor (Homo sapiens) (UniProt P00533); experiment: EGFR binders on small-molecule microarrays, primary screen, biochemical, small-molecule microarray, 635 nm fluorescence (AID 1104); settings: EGFR binding, higher = more signal;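 also: score merges 667 nm emission intensity with spot signal to noise over triplicate slides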
[8] = biological target: Follistatin-related protein 3 (Homo sapiens) (UniProt O95633); experiment: FSTL3 binders on small-molecule microarrays, primary screen, biochemical, small-molecule microarray, 635 nm fluorescence (AID 1105); settings: FSTL3 binding, higher = more signal;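 also: score merges emission near 667 nm and signal to noise per printed spot across three slides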
[9] = biological target: Dickkopf-related protein 1 (Homo sapiens) (UniProt O94907); experiment: DKK1 binders on small-molecule microarrays, primary screen, biochemical, small-molecule microarray, 635 nm fluorescence scan (AID 1106); settings: DKK1 binding, higher = more signal;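 also: score merges emission near 667 nm with signal to noise over three replicate slides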
[10] = test system: Inhibin beta A chain (activin A); experiment: INHBA (activin A) binders on microarrays, primary screen, biochemical, small-molecule microarray, 635 nm fluorescence scan (AID 1107); settings: small-molecule microarray binding, higher = more signal;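 also: mouse activin A protein probed at 4.33 µg/mL on printed slides; score merges bound-protein fluorescence near 667 nm with spot signal-to-noise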
[11] = test system: Human papillomavirus type 1a protein E7 (residues 44-93); experiment: HPV1a E7 fragment binders on microarrays, primary screen, biochemical, small-molecule microarray, residues 44-93, 635 nm fluorescence (AID 1108); settings: small-molecule microarray binding, fluorescence 635 nm; higher = more signal;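 also: E7 fragment applied at 1 µg/mL in TBST for 1 h at 4 C; score combines spot fluorescence with its signal to noise ratio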
[12] = modulators of HCV replicon luciferase signal, primary screen, HCV replication inhibitor project, Huh7 cells, luciferase reporter (AID 1109); settings: 48 h, higher = more signal;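 also: huh7 hepatoma cells harbouring a luciferase neomycin HCV replicon reporter; luciferase luminescence as measure of HCV replicon replication; test concentration not given here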
[13] = biological target: Left-right determination factor 2 (Homo sapiens) (UniProt O00292); experiment: LEFTY2 binders on small-molecule microarrays, primary screen, biochemical, small-molecule microarray, 635 nm fluorescence scan (AID 1110); settings: LEFTY2 binding, higher = more signal
[14] = biological target: Calmodulin-1 (Homo sapiens) (UniProt P0DP23); experiment: CALM1 binders on microarrays, EGTA buffer, profiling panel, biochemical, small-molecule microarray, Cy5-labelled CALM1 (AID 1111); settings: Cy5-CALM1 binding fluorescence, higher = more signal;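 also: labelled calmodulin applied in Tris saline Tween buffer holding calcium plus EGTA and DTT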
[15] = biological target: Calmodulin-1 (Homo sapiens) (UniProt P0DP23); experiment: calcium-bound CALM1 binders on microarrays, profiling panel, artefact control for SMM control-protein annotation, biochemical, small-molecule microarray, Cy5-labelled CALM1, plus calcium (AID 1112); settings: Cy5-CALM1 binding fluorescence, higher = more signal;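 also: score merges spot fluorescence with signal to noise from triplicate slides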
[16] = small-molecule microarray binders of probe aWnt5a, primary screen, biochemical, biotinylated probe, 635/667 nm fluorescence (AID 1113); settings: higher = more signal;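 also: score merges 667 nm fluorescence intensity with signal-to-noise per printed feature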
[17] = small-molecule microarray binders of probe aShh, primary screen, biochemical, biotinylated probe, 635/667 nm fluorescence (AID 1114); settings: higher = more signal;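 also: probe is biotin-labelled aShh protein from a stem cell growth factor screen; measures binding of labelled protein to compounds printed on the slide; score merges feature fluorescence at 667 nm with signal-to-noise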
[18] = small-molecule microarray binders of probe aNog, primary screen, biochemical, biotinylated probe, 635/667 nm fluorescence (AID 1115); settings: higher = more signal;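 also: probe is biotinylated aNog protein used at 0.15 µg/mL for 1 h at 4 C; z-score combines 667 nm fluorescence of each spot with its signal to noise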
[19] = biological target: Torsin-1A-interacting protein 1 (Homo sapiens) (UniProt Q5JTV8); experiment: LAP1 binders from COS7 cell lysate, primary screen, small-molecule microarray, 635/667 nm fluorescence (AID 1116); settings: COS7-hLAP1 lysate binding, 635 nm fluorescence, higher = more signal
[20] = biological target: Alpha-bungarotoxin (Bungarus multicinctus) (UniProt P60615); experiment: alpha-bungarotoxin binders on microarray, profiling panel, artefact control for SMM control protein annotation, biochemical, small-molecule microarray, Alexa647 label, 635/667 nm fluorescence (AID 1117); settings: alpha-BTX-A647 binding fluorescence, higher = more signal
Alpha-bungarotoxin (Bungarus multicinctus), sequence (P60615 whole entry, looked up): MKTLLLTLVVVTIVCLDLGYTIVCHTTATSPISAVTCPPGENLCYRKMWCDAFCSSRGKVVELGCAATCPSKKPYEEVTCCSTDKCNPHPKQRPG

Follistatin-related protein 3 (Homo sapiens), sequence (O95633 whole entry, looked up): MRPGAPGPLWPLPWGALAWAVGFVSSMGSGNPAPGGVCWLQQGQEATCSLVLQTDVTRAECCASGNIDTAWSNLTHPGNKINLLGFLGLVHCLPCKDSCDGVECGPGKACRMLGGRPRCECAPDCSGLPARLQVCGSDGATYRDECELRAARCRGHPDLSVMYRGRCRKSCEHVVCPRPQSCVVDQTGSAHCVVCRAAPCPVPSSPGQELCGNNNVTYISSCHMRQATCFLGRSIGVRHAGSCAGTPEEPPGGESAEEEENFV
Dickkopf-related protein 1 (Homo sapiens), sequence (O94907 whole entry, looked up): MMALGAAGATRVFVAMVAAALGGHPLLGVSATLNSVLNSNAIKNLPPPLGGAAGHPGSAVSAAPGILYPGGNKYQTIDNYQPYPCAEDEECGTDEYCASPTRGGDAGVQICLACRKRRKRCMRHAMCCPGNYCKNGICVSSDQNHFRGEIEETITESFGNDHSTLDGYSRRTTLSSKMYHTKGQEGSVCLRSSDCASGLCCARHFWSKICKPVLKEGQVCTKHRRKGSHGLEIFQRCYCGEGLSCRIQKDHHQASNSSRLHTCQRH
Fibroblast growth factor 10 (Homo sapiens), sequence (O15520 whole entry, looked up): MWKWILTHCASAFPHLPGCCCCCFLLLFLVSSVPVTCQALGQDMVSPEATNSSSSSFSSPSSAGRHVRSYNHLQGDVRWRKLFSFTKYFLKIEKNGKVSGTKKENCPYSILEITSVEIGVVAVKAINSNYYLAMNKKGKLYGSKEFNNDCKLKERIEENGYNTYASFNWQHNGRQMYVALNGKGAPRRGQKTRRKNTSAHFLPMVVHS
Left-right determination factor 2 (Homo sapiens), sequence (O00292 whole entry, looked up): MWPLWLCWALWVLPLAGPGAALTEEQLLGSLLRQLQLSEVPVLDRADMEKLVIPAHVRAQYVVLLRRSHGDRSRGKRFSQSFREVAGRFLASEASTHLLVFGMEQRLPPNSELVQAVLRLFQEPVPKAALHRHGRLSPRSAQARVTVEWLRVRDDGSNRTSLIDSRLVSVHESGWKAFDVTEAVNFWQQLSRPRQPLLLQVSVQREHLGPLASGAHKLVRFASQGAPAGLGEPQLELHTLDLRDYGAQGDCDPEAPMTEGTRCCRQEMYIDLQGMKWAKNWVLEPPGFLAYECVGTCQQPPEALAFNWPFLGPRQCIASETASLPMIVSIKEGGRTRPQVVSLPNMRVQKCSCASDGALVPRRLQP
Torsin-1A-interacting protein 1 (Homo sapiens), sequence (Q5JTV8 whole entry, looked up): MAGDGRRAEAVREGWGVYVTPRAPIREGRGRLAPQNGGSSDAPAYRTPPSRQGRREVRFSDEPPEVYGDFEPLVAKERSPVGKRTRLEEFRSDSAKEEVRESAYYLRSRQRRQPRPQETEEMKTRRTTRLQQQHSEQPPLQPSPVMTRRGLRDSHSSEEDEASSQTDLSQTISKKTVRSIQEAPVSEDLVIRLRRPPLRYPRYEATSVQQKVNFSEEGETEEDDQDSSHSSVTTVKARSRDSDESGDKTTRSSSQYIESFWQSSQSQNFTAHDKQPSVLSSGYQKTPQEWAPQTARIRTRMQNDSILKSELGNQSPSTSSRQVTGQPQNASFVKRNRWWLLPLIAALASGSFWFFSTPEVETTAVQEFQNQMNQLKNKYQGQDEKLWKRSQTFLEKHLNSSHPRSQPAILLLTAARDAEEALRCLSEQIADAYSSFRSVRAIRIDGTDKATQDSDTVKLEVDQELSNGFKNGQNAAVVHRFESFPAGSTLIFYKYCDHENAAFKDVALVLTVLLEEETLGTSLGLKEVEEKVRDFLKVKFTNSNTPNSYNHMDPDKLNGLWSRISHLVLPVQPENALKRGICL
Epidermal growth factor receptor (Homo sapiens), sequence (P00533 whole entry, looked up): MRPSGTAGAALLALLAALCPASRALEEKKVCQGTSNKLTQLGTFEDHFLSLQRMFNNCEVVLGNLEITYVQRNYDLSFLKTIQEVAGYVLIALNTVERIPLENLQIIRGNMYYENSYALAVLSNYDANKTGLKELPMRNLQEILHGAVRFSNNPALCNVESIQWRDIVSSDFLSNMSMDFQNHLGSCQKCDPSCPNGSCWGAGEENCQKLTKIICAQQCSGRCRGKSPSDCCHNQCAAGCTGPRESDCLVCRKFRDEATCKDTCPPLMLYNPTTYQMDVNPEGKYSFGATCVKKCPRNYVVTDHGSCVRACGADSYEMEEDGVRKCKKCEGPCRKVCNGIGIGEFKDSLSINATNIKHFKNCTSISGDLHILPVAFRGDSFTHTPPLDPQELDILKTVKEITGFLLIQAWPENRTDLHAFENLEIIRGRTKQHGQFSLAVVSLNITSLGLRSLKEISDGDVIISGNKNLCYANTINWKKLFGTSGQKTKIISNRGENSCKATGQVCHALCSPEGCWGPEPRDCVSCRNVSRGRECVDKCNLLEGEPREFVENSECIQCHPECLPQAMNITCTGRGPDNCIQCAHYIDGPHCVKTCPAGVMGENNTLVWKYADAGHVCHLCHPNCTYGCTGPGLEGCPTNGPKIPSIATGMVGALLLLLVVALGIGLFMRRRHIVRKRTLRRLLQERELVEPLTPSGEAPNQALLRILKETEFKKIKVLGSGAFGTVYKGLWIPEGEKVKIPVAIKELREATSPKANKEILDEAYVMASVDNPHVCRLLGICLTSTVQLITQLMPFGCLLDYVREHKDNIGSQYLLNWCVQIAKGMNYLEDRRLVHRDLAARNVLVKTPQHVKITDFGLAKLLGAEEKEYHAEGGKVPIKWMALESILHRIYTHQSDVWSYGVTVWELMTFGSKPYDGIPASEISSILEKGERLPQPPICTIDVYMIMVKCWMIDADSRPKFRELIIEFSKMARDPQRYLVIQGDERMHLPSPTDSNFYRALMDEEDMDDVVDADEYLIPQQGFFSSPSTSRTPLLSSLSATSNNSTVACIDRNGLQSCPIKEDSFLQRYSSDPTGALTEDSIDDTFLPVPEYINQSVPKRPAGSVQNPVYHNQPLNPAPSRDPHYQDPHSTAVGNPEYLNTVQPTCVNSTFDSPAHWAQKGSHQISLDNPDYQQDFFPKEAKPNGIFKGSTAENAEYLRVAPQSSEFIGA

Compound | composite z-score [1] | composite z-score [2] | composite z-score [3] | z-score [4] | composite z-score [5] | composite z-score [6] | composite z-score [7] | composite z-score [8] | composite z-score [9] | composite z-score [10] | composite z-score [11] | z-score [12] | composite z-score [13] | composite z-score [14] | composite z-score [15] | composite z-score [16] | composite z-score [17] | composite z-score [18] | composite z-score [19] | composite z-score [20]
CN(C)CCCC[C@@H]1NC(=O)[C@H]2C[C@@H](C(=O)NCCCCCNC(=O)CS)[C@@H](c3cccc(OCCO)c3)N2C1=O | 1.12 | -0.144 | 0.61 | 0.515 (inactive) | 0.305 | 0.894 | 0.227 | 0.65 | 0.459 | -0.0899 | 0.586 | -0.556 | -0.0183 | 0.137 | -0.734 | -0.195 | 0.0796 | -0.363 | 0.898 | -0.223
COC(=O)C(CC#Cc1ccc2c(c1)[C@]1(C(=O)N2)[C@H](C(=O)O)[C@H]2C(=O)O[C@H](c3ccccc3)[C@H](c3ccccc3)N2[C@@H]1c1ccc(O)cc1)C(=O)OC | 0.472 | -0.0082 | 0.634 | 0.199 (inactive) | 0.284 | -0.266 | -0.46 | -0.662 | -0.685 | -1.07 | 1.03 | -0.374 | -0.354 | -0.345 | 0.0677 | -0.124 | -0.366 | 0.26 | -0.273 | -0.472
CCCCN1CC=CC23O[C@@H]4/C=C\CCC(C)OC(=O)C4[C@H]2C(=O)N(CCCCCO)[C@@H]3C1=O (stereo not given in full) | 0.0665 | -0.267 | 0.421 | -0.259 (inactive) | -1.28 | -0.577 | -0.762 | -0.668 | -1.41 | -0.323 | 0.15 | -0.275 | -1.39 | -0.78 | 0.0481 | -0.191 | -0.214 | -0.21 | 1.27 | -1.14
COCCOC(=O)N1C(=O)[C@@]2(c3ccccc31)[C@H](c1ccccc1OCCO)N1[C@H](c3ccccc3)[C@H](c3ccccc3)OC(=O)[C@H]1[C@@H]2C(=O)Nc1nc2ccccc2s1 | 1.4 | 0.262 | 0.245 | -0.968 (inactive) | 1.1 | 1.32 | 0.661 | 1.34 | 0.476 | 0.0911 | 0.484 | -2.52 | 0.531 | 1.24 | 0.375 | 0.0095 | -0.188 | 0.326 | 0.988 | 1.74
CN1C(=O)C2C=CC(C(O)C3CCCCC3)N(Nc3ccc([N+](=O)[O-])cc3[N+](=O)[O-])C2C1=O (stereo not given) | 0.912 | 0.778 | 0.906 | 1.84 (inactive) | 0.911 | 0.323 | 0.374 | 1.29 | -0.33 | 0.738 | 1.28 | -0.613 | 0.0511 | 1.42 | 0.377 | -0.0472 | 0.13 | 1.59 | 1.28 | 1.34
